Assay outcomes (PubChem BioAssay)
Only some compounds are listed: those with a hit (about 3.2% of all), similar ones and a draw of the others.
SMARCA2 act: SMARCA2 function activation, primary screen | AID 652017 | MG213 cells, MMTV-luciferase reporter, dexamethasone, overnight | activation, % at 9.1 µM | actives 1% (n = 370,000); in the data active = activation above about 7.8%;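 note: 0% = vehicle wells and 100% = reference activator wells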
esBAF inh: inhibitors of esBAF chromatin remodeling in mouse ES cells | Bmi1-luciferase knock-in reporter, 24 h; 100% = twice the neutral-well signal | reporter increase, % at 12.5 µM | AID 602393 | actives 2% (n = 350,000); in the data active = activation above about 40%;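 note: 0% = median of the plate's neutral control wells and 100% = double that signal; a rise in the Bmi1 reporter signal indicates esBAF inhibition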
Rtt109 HAT inh: C. albicans Rtt109 histone acetyltransferase inhibition | Q5AAJ8 | purified Rtt109/Vps75, ThioGlo CoA-SH fluorescence, 4 h | inhibition, % at 34.9 µM | actives 0.16% (n = 330,000) | AID 540336;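 active = inhibition of at least 50% in every replicate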
CDK5 inh: CDK5/p35 (human) kinase inhibition | Recombinant CDK5/p35, ADP-Glo luminescence, 60 min | AID 488839 | Q00535+Q15078 | inhibition, % at 10 µM | actives 0.01% (n = 330,000);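 active = highest replicate inhibition of at least 50% and at least 75% of replicates reaching 50%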;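 note: plate controls were DMSO neutral control for no effect and GW8510 at 10 µM for full effect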
Target sequence (Q00535 whole entry, looked up): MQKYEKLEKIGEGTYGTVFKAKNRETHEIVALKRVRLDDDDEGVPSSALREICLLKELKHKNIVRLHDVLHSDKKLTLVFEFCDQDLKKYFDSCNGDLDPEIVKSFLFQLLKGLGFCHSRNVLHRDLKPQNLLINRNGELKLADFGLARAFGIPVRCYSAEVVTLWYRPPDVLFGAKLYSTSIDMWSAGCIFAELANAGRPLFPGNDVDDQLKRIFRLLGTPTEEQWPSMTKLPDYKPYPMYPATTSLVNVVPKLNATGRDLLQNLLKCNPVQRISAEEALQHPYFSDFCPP
Target sequence (Q15078 whole entry, looked up): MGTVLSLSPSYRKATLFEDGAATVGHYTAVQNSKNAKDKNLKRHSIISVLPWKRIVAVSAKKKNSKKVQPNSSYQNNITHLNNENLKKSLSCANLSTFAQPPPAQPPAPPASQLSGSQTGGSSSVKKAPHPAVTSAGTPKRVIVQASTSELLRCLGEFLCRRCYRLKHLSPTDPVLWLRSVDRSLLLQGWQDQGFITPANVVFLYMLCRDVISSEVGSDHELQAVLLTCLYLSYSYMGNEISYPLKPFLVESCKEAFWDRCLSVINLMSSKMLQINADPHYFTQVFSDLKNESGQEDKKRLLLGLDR
DYRK1A inh: Dyrk1A (rat) kinase inhibition. Q63470. ADP-Glo luminescence, NFATc1 peptide. inhibition, % at 12.5 µM. actives 0.43% (n = 310,000). AID 504441; in the data active = inhibition above about 50%;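 note: plate controls were vehicle with enzyme for no effect and no enzyme for full effect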
dFosB activator: activators of mouse delta FosB homodimer; purified delta FosB, TAMRA-CDK5 oligo fluorescence polarization; percent of positive-control signal above neutral wells; actives 0.99% (n = 340,000); AID 493131; activation, % at 25 µM;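 active = mean activation above about 17%, with every replicate also reaching it, limit read from the data, passing the limit was not always enough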
* hit, by the source's call; / = no result shown.

SMILES | SMARCA2 act | esBAF inh | Rtt109 HAT inh | CDK5 inh | DYRK1A inh | dFosB activator
C[C@H](CO)N1C[C@H](C)[C@@H](CN(C)S(C)(=O)=O)Oc2ccc(NS(=O)(=O)c3ccc(Cl)cc3)cc2CC1=O | / | -4 | / | / | / | /
COc1ccc(O)c(-c2cc(-c3ccc(F)cc3)n[nH]2)c1 | 4 | 72* | 19 | 1 | 33 | 1
Cc1ccc2c(c1)c(C)c(C)n2CC(O)Cn1nnc2ccccc21 (centres undefined) | 3 | 63* | 5 | -1 | -2 | -9
O=C(Nc1ccc2c(c1)Cc1ccccc1-2)c1ccccc1F | 3 | / | / | 0 | / | 10
O=C(Nc1ccccc1C(=O)N/N=C/c1ccccc1)c1ccco1 | 0 | 36 | 15 | -1 | 2 | 88*
Cc1ccc(OC(=O)Nc2ccccc2)cc1 | 1 | 50* | 2 | -5 | 3 | 3
COCc1nc2ccccc2n1Cc1ccc(Br)cc1 | 3 | 50* | 0 | -1 | 10 | -4
O=c1c2ccccc2oc2cc(-c3ccc(CN4CCOCC4)cc3)ccc12 | 5 | 77* | -1 | -5 | 15 | -27
Nc1c(C(=O)NCc2ccco2)nnn1-c1ccccc1 | -1 | 50* | 2 | 2 | 4 | 12
CCN(CC)c1ccc(Nc2nc(-c3cccnc3)cs2)cc1 | 3 | 60* | -9 | -2 | -5 | -11
O=C(C[n+]1cc(-c2ccc(F)cc2)n2c1CCC2)c1cccs1 | -1 | 46* | 16 | -8 | 1 | -4
O=C(NCC[C@H]1CC[C@H](NC(=O)C2CCOCC2)[C@H](CO)O1)Nc1ccc(Cl)cc1 | / | 18 | / | / | / | /
CCOC(=O)c1c(C)[nH]c(N=Nc2cccc(OC)c2)c1C | 0 | 66* | -3 | 1 | / | -16
COc1ccc(/C=N/Nc2ccc([N+](=O)[O-])cc2)cc1Cn1cc([N+](=O)[O-])cn1 | 3 | 18 | 1 | -1 | 0 | 4
COc1ccc(S(=O)(=O)N(C)C[C@@H]2OCCCC[C@@H](C)Oc3ccc(NC(=O)Nc4cccc5ccccc45)cc3C(=O)N([C@@H](C)CO)C[C@@H]2C)cc1 | / | 9 | / | / | / | /
COCC(=O)N(C)C[C@@H]1Oc2cc(C#CC(C)(C)O)ccc2S(=O)(=O)N([C@H](C)CO)C[C@@H]1C | / | -5 | / | / | / | /
Cc1cccc(-c2cc3nc(C)cc(C)n3n2)c1 | 5 | 66* | 7 | 0 | 7 | -6
COc1ccc(N=C2S/C(=C\c3ccc(Cl)c([N+](=O)[O-])c3)C(=O)N2CCN(C)C)cc1 | -7 | -5 | 4 | 1 | -6 | 23*
O=C(Nc1nnc(-c2ccccc2)s1)c1ccc(F)cc1 | 3 | 47* | -5 | 0 | -5 | -3
CCOC(=O)Nc1nnc(-c2ccc(OC)cc2)s1 | 3 | 79* | 7 | -2 | 0 | -3
Cc1csc(NC(=O)c2ccc(Br)s2)n1 | 1 | 57* | -2 | 0 | 3 | -9
C[C@H]1CCCCO[C@@H](CN(C)CC2CCCCC2)[C@@H](C)CN([C@@H](C)CO)C(=O)c2cc(NC(=O)Nc3ccc(F)cc3)ccc2O1 | / | -6 | / | / | / | /
CCS(=O)(=O)N1N=C(c2ccc(NS(C)(=O)=O)cc2)CC1c1ccccc1 (centres undefined) | 0 | / | 6 | 1 | 7 | 46*
O=C(Nc1ccc(F)cc1)Nc1ccc(N2CCOCC2)c2nonc12 | 2 | / | -4 | 1 | 10 | 5
NC(=O)CC(NC(=O)c1ccc(Br)cc1)c1ccc(NC2CCCCCC2)c([N+](=O)[O-])c1 (centres undefined) | -1 | -18 | -6 | 0 | 28 | -9
Cc1ccc(S(=O)(=O)Nc2ccc3c(c2)C(=O)N([C@@H](C)CO)C[C@H](C)[C@H](CN(C)S(=O)(=O)c2c(C)noc2C)O3)cc1 | / | -3 | / | / | / | /
O=C(C[C@@H]1C=C[C@H](NC(=O)Nc2ccc(C(F)(F)F)cc2)[C@H](CO)O1)NCc1ccccn1 | / | 3 | / | / | / | /
O=c1[nH]c2ccccc2nc1/C=C/c1ccccc1 | 7 | / | -2 | -7 | 0 | -4
CCc1cc(CNC(=O)c2cc(COc3ccc(C)nc3)on2)on1 | 2 | 60* | -7 | -4 | 1 | 3
COc1ccc(/C=N/N2CCOCC2)cc1OCc1ccccc1 | -1 | -8 | 2 | -1 | 10 | 5
